# According to ChEMBL document CHEMBL4513216, “Probing the Open Global Health Chemical Diversity Library for Multistage-Active Starting Points for Next-Generation Antimalarials” (ACS Infect Dis, 2020):
# Screen size: about 69,000 compounds; about 8,600 (12%) showed an effect of 50% or more. The sample holds strong results, similar compounds and a random draw of the others, so the mix is not that of the screen.
# System: Plasmodium berghei
# Assay: Screen against P. berghei liver stage (PbLuc), transformed with Luciferase, at 10uM
# Type: functional, HepG2
# Settings: tested at 10 uM
row,Structure (SMILES),INHIBITION
1,CCN(CC)S(=O)(=O)c1ccc(C(=O)NC(C)(C#N)C2CC2)cc1 (stereo not drawn),-5.1%
2,O=C(c1cccc(F)c1)N1CCCC1c1ncc2c(n1)CCNC2 (stereo not drawn),36.7%
3,CC(C)c1cc(NCC(C)N2CCCC2)n2nccc2n1 (stereo not drawn),65.1%
4,N#CC(NC(=O)CNC(=O)c1ccccc1)c1ccsc1 (stereo not drawn),18.5%
5,Cc1nc(O)c2nnn(C[C@H]3CCCN3C(=O)c3ccc(F)cc3)c2n1,8.72%
6,CN(C)[C@@H]1COC[C@@H]2CN(Cc3ccc4c(c3)OCO4)C[C@@H]21,-13.7%
7,Cc1nc(C)c(C)c(N2C[C@@H](CN3CCCN(C)CC3)[C@@H](CO)C2)n1,15.5%
8,Cc1cccc(C(=O)N2CCCN(Cc3cnn(C)c3)CC2)n1,31.8%
9,CCOc1ncccc1CNC(=O)c1cccc(C)n1,38.25%
10,O=C1CCC2(CCN(S(=O)(=O)c3ccccc3)CC2)N1CC1CC1,-51.6%
11,CCn1ncc2c1C(COCC1CC1)CN(c1ccncn1)C2 (stereo not drawn),-15.1%
12,CS(=O)(=O)NC[C@@H]1OC[C@H]2CN(Cc3ccccc3)CC[C@H]21,-54.9%
13,CC(C)CN1Cc2c(C(=O)N(C)C)ncn2-c2ccccc2S1(=O)=O,5.69%
14,Cc1ccc(F)cc1S(=O)(=O)NCc1cccnc1N(C)C,49.3%
15,O=C(CS(=O)(=O)Cc1csc(-c2ccc(F)cc2)n1)NCC1CC1,0.991%
16,Cc1ccnc(N2CCCC(c3nncn3C3CC3)C2)n1 (stereo not drawn),46.6%
17,COCCc1noc(CN2CC(n3nc(C)cc3C)C2)n1,-57.4%
18,CCn1cnnc1C1CCN(C(=O)c2cc(C)n(CC)c2C)CC1,-10.6%
19,Cc1nc(NC2CCCC2)cc(C2CCN2C(=O)c2cnn(C)c2)n1 (stereo not drawn),0.301%
20,Cn1cccc1C(=O)N1CCC2(CCN(C(=O)c3cccnc3)C2)CC1,37.6%
21,COc1ccc(CN2CCOC3(CCCN(C(C)=O)C3)C2)cc1 (stereo not drawn),7.31%
22,COc1ccc(CN(Cc2nc(C)no2)C2CCCCC2)cc1OC,14.4%

row,Structure (SMILES),INHIBITION
1,CCCN1CCN(C(=O)c2scnc2C)CC1,11.1%
2,COc1ccc(-c2nc(C#N)c(N(C)C)o2)cc1S(=O)(=O)N1CCCC1,-35.5%
3,COc1ccc2c(c1)OCC(C(=O)NCc1nc3c(s1)CCCC3)C2 (stereo not drawn),-23.3%
4,CC(C)c1ccc(OCCNC(=O)N2CCS(=O)(=O)CC2)cc1,-12.21%
5,CCCC(C)Sc1nnnn1C1CCOCC1 (stereo not drawn),15%
6,OCC1CCN(C[C@@H]2CN(C3Cc4ccccc4C3)C[C@@H]2CO)CC1,48.5%
7,CN(C)C(=O)N1CCN(c2ccc(Cl)nn2)C(=O)C1,16.8%
8,Cc1cccc(C(=O)N2CCSCC2)c1NC(=O)c1cccnc1,45%
9,Cc1c(CC(=O)N2CCSCC2)nnn1-c1cccc(Cl)c1,3.46%
10,COc1cc(C(=O)N(C)Cc2nccn2CC(F)(F)F)ccc1C,10.7%
11,O=C(NCC(CO)Cc1ccc(Cl)cc1)c1ccncc1Cl (stereo not drawn),5.21%
12,Cc1nn(C)c(Cl)c1C1CCCN1CC(=O)N1CCCCC1 (stereo not drawn),-3.21%
13,CN(C)CC(=O)N1Cc2cc(N(C)C)ccc2C1c1cnco1 (stereo not drawn),33.4%
14,c1cc2cc[nH]c2c(CC2CN(Cc3cncs3)C2)n1,-0.232%
15,CCCC(NC(=O)c1cc(C)c(F)cc1F)c1nnn[nH]1 (stereo not drawn),58.5%
16,CCOC(=O)N1CCC(Nc2cc(CC)nc3c(C)c(C)nn23)CC1,-31.4%
17,CC(C)Nc1nc2c(cc1C(=O)O)CCN(Cc1ccsc1)CC2,21.4%
18,CCc1cc(NCc2cc3n(n2)CCCN(S(C)(=O)=O)C3)nc(C)n1,53%
19,Cc1ccc2c(n1)N(Cc1ccncc1)CCN(S(C)(=O)=O)C2,36.9%
20,CCOC(=O)C1CCN(C(=O)CN2CCCC2c2ccsc2)CC1 (stereo not drawn),54.6%
21,O=C1CCCN1CCN1CC[C@@]2(O)CCN(c3ncccn3)C[C@H]2C1,51.2%
22,Cc1cc(CNc2cc(-c3ccoc3C)nn2CCO)c(C)o1,43.7%

row,Structure (SMILES),INHIBITION
1,CC(C)c1ncc2c(n1)CN(Cc1cccc3c1OCCO3)CC2,37.7%
2,COc1ccc(CNc2ncnc3c2NC(=O)CN3)cc1,45.8%
3,CC(NC(=O)CCn1cccn1)c1ccc2c(c1)OCCO2 (stereo not drawn),22.3%
4,CCOc1ccnc(N2CCN(C(=O)c3cccnc3)CC2)n1,15.5%
5,COCc1cc(O)nc(C2CCCN(Cc3ccc(OC)cc3)C2)n1 (stereo not drawn),61.9%
6,COc1ccc(N2CCOCC3(CCCN(c4cnccn4)C3)C2)cc1 (stereo not drawn),53.9%
7,CCn1nnc(NCc2cc(Br)cc(Br)c2OC)n1,61.1%
8,CCc1nc(C2CCCN2CCS(=O)(=O)c2ccccc2)no1 (stereo not drawn),22.007%
9,Cc1nc(CO[C@@H]2CN(Cc3nccs3)[C@@H]3COC[C@@H]32)cs1,-56.3%
10,CC(C)N1CCC2(CCCN(Cc3ccc(F)cc3)C2=O)C1 (stereo not drawn),70.4%
11,Cc1nn(C)cc1Cn1c(=O)cnc2ccccc21,43.4%
12,CNC(=O)[C@@H]1CC[C@@H]2[C@@H](CCN2Cc2cn(C)c3ccccc23)O1,-20.1%
13,CS(=O)(=O)NCC1CCCN(C(=O)c2cc3ccccc3o2)C1 (stereo not drawn),57.8%
14,CCn1cc(C(=O)N2CCCC(c3[nH]ncc3S(C)(=O)=O)C2)cn1 (stereo not drawn),16.9%
15,Cc1ccsc1C(=O)N1CC[C@H]2CO[C@H](CN(C)C)[C@H]2C1,-47.5%
16,CN(Cc1noc(C(C)(C)C)n1)CC1CCN(CCO)CC1,37.5%
17,Cn1c(=O)c2cc(C(=O)NCCOCC(F)(F)F)ccc2n(C)c1=O,27.8%
18,CC(C)CCN(C(=O)Nc1cccc(C(=O)N(C)C)c1)C1CC1,84.1%
19,O=C(Nc1nc(-c2ccccc2)ns1)N1CCC(F)CC1,-47%
20,COCCCNC(=O)Cc1cc(-c2ccc(Cl)cc2)on1,53.7%
21,Cc1ccc(CN2CCc3nc(C(C)C)nc(O)c3CC2)s1,2.55%
22,Cc1ccccc1C(=O)N1CC(C(=O)NCC2CC2)C2(CCOCC2)C1 (stereo not drawn),-41.4%

row,Structure (SMILES),INHIBITION
1,Cc1cnc(C2CCCN(C(=O)c3c[nH]c(=O)[nH]c3=O)C2)s1 (stereo not drawn),38.2%
2,CCn1nc(C)c(C(=O)N2CCC(Nc3ccc(C)nn3)CC2)c1C,17.5%
3,Cc1ccc(N2CC[C@@H]3[C@@H]2CCN3C(=O)c2cscn2)nn1,18.5%
4,COc1ccccc1S(=O)(=O)Nc1cnc(O)cc1C,-13.6%
5,O=C(NC1CCc2ccccc2C1)C1CCN(Cc2ccco2)CC1 (stereo not drawn),31%
6,O=C1CCCN1CCCNCc1cc(O)c2cccc(F)c2n1,-15.8%
7,Cn1ccnc1CN1CCC(CCCc2ccccn2)(C(N)=O)CC1,-20.6%
8,CC(C)c1cc(NC2CCCN(C(=O)c3cccs3)C2)ncn1 (stereo not drawn),80%
9,COCC(=O)N1CCC2(CC1)CN(c1cncnc1)C(=O)CO2,24.1%
10,O=C(c1cccc(F)c1)N1CCC2(CC1)CC(N1CCOCC1)C2,1.34%
11,CCN(CC)Cc1cc(=O)n2c(n1)CN(C(=O)c1ccc[nH]1)CCC2,58.4%
12,c1ccc(CCN2CCCC2c2ccnc(Nc3ncccn3)n2)cc1 (stereo not drawn),11.8%
13,Cc1ccc(S(=O)(=O)N2CCC(Oc3cccnn3)CC2)c(C)c1,49.7%
14,COCCNC(=O)c1ccc(NCc2c(C)noc2C)cc1Cl,2.03%
15,Cc1n[nH]c2c1C(c1ccc(F)cc1)SCC(=O)N2 (stereo not drawn),23.5%
16,NCc1n[nH]c(-c2ccc(F)cc2)n1,-19.7%
17,CC(C)c1cc(NC(=O)CNC2CCCN(c3cccnn3)C2)on1 (stereo not drawn),42.9%
18,Cc1noc(C)c1CN1C[C@@H]2CC(F)(F)C[C@@H]2C1,87.2%
19,CCc1nc(C2CCCN2Cc2nccn2Cc2ccccc2)no1 (stereo not drawn),32%
20,Cn1ccc(C(=O)N2CCC(Cc3cccc4ncccc34)CC2)n1,42.6%
21,CCOCCC(=O)N(CCC#N)c1ccc(C)c(C)c1,-2.27%
22,Cc1cnn(CCNCc2csc(-c3ncccn3)n2)c1,27.95%

row,Structure (SMILES),INHIBITION
1,CCOc1ccccc1N1CCN(C(=O)c2cc[nH]n2)CC1,44.1%
2,O=C1NCCCCC1Sc1ccccc1F (stereo not drawn),13.6%
3,COCc1nc2ncc3c(=O)n(-c4ccccc4OC)ccc3n2n1,66.9%
4,CCn1cc(NC(=O)NCC(O)COc2ccccc2)cn1 (stereo not drawn),60.5%
5,Cn1nccc1C(=O)N1CCOC(Cc2ccc(Cl)cc2)C1 (stereo not drawn),0.301%
6,CN(C)c1ccc(CN2C[C@@H]3CC[C@H]2CN(C2CCOCC2)C3)cn1,53.5%
7,CC(C1CCN(Cc2cnn(C)c2C2CC2)CC1)N1CCN(C)CC1 (stereo not drawn),29%
8,Cc1cccc(OCC2CCCN(C(=O)CCn3ccccc3=O)C2)c1 (stereo not drawn),-10.2%
9,O=C1CC2(CCN(Cc3cccnc3)C2)CN1c1ccc2c(c1)OCO2 (stereo not drawn),22.9%
10,CCc1nc(C2CCCN2Cc2nc(C(C)(C)C)no2)no1 (stereo not drawn),71.2%
11,Cn1cncc1CN1CCCC1c1cncc(Oc2ccc(Cl)cc2)n1 (stereo not drawn),96.6%
12,O=C1CN(Cc2nnc(-c3ccc(Br)cc3)o2)CCN1,10.8%
13,Fc1cccc(N2CCCC3(C2)CN(c2ncccn2)CCO3)c1 (stereo not drawn),80.5%
14,CCn1cnnc1CNC(=O)c1cc(Cl)ccc1OC,-9.98%
15,Cc1cc(NC(=O)NCCO)nn1-c1ccc(Cl)cc1Cl,60.5%
16,CNC(=O)c1cccnc1Oc1ccccc1,9.89%
17,CSCC(=O)N1CCCN(c2ccncc2C)CC1,49.2%
18,OC1(CNc2ccc(Br)cn2)CCC1,-28.6%
19,CN1CCN(C(=O)NC2CCCC2)Cc2cccnc21,-29.3%
20,COc1cccc(-n2nnc(C(=O)N3CCCC3)c2C)c1,2.26%
